Experimental data taken from PubChem BioAssay (NCI).
Compounds without any hit were thinned out: in the full panel of roughly 79,000, 15% have a hit. Calls of active or inactive are those of the source. No stated cut-off is given here; in the data, active means growth inhibition above about 70%; inactive means the rest.

Columns and labels:
[1] = NCI Yeast Anticancer Drug Screen. Data for the mec2-1 strain (AID 157); conditions: S. cerevisiae mec2-1 strain, stronger effect = higher value
Method in brief: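 Each compound was tested on mec2-1 yeast, a strain altered in DNA damage repair or cell cycle control. Growth inhibition is reported relative to vehicle.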

[2] = NCI Yeast Anticancer Drug Screen. Data for the rad14 strain (AID 159);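 further: 0% = growth of vehicle-treated control cultures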; conditions: S. cerevisiae rad14 strain growth inhibition, stronger effect = higher value
Method in brief: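 Yeast cells carrying a defined DNA-repair defect were exposed to compounds, and growth inhibition was calculated relative to vehicle-treated control cultures.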

[3] = NCI Yeast Anticancer Drug Screen. Data for the sgs1 mgt1 strain (AID 161);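 further: 0% = growth of cultures given vehicle only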; conditions: S. cerevisiae sgs1 mgt1 strain, stronger effect = higher value
Method in brief: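 Genetically altered yeast, compound exposure, growth inhibition relative to vehicle.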

[4] = NCI Yeast Anticancer Drug Screen. Data for the CLN2oe strain (AID 163);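 further: 0% = growth of vehicle-only control cultures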; conditions: S. cerevisiae CLN2oe strain, stronger effect = higher value
Method in brief: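 First, the altered yeast strain was treated with each compound; second, its growth was measured; finally, inhibition was derived by comparison with vehicle controls.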

[5] = NCI Yeast Anticancer Drug Screen. Data for the cln2 rad14 strain (AID 165);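 further: 0% = growth equal to vehicle treated cultures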; conditions: S. cerevisiae cln2 rad14 strain, stronger effect = higher value
Method in brief: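 Test compounds were added to cln2 rad14 yeast cultures; inhibition of growth was then determined by comparison with vehicle treatment.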

[6] = NCI Yeast Anticancer Drug Screen. Data for the bub3 strain (AID 167); conditions: S. cerevisiae bub3 mutant strain, stronger effect = higher value
Method in brief: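 Compounds were applied to a genetically altered yeast strain carrying a cell-cycle control defect. Growth inhibition was scored against vehicle-treated controls.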

[7] = NCI Yeast Anticancer Drug Screen. Data for the mlh1 strain (AID 171);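 further: 0% = growth of vehicle-treated control cultures of the same strain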; conditions: S. cerevisiae mlh1 strain growth inhibition, stronger effect = higher value
Method in brief: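 Inhibition values reflect reduced yeast growth in the presence of compound, referenced to vehicle controls, using a strain chosen for its alteration in DNA repair or cell cycle control.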

[8] = NCI Yeast Anticancer Drug Screen. Data for the mlh1 rad18 strain (AID 175); conditions: S. cerevisiae mlh1 rad18 strain growth inhibition, stronger effect = higher value
Method in brief: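 Inhibition values reflect reduced growth of mutant yeast versus vehicle-treated controls following compound exposure; the mutations affect DNA damage repair.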

[9] = NCI Yeast Anticancer Drug Screen. Data for the rad18 strain (AID 177); conditions: S. cerevisiae rad18 mutant growth inhibition, stronger effect = higher value
Method in brief: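 Steps: expose repair-mutant yeast to compound; measure growth; express as inhibition relative to vehicle control.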

[10] = NCI Yeast Anticancer Drug Screen. Data for the wt1 strain (AID 149);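 further: 0% = growth of vehicle-treated wt1 cultures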; conditions: S. cerevisiae wt1 strain (SPY 50644) growth inhibition, stronger effect = higher value
Method in brief: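 Yeast wt1 strain exposed to compounds; growth inhibition measured relative to vehicle-treated controls.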

[11] = NCI Yeast Anticancer Drug Screen. Data for the rad50EPP+ strain (AID 151);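 further: 0% = growth of vehicle-treated control cultures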; conditions: S. cerevisiae rad50 mutant strain, stronger effect = higher value
Method in brief: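 Genetically defined yeast (rad50EPP+, DNA damage repair alteration) is grown with compound, and inhibition of growth is expressed relative to vehicle-treated controls.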

[12] = NCI Yeast Anticancer Drug Screen. Data for the mgt1 strain (AID 153); conditions: S. cerevisiae mgt1 mutant growth inhibition, stronger effect = higher value
Method in brief: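 In the mgt1 strain, test compounds were added and growth inhibition was determined relative to vehicle-treated controls.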

[13] = NCI Yeast Anticancer Drug Screen. Data for the rad50 strain (AID 155);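 further: 0% = growth of vehicle-only cultures of the same strain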; conditions: S. cerevisiae rad50 strain growth inhibition, stronger effect = higher value
Method in brief: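 Yeast carrying a defined DNA repair defect were exposed to test compounds, and growth was compared with vehicle-treated controls to give percent inhibition.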

[14] = NCI Yeast Anticancer Drug Screen. Data for the wt2 strain (AID 169);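 further: 0% = growth of vehicle-treated yeast cultures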; conditions: S. cerevisiae wt2 strain growth inhibition, stronger effect = higher value
Method in brief: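 The panel's yeast strains carry defined changes in DNA repair or cell cycle genes. Each strain is grown with compound, and growth loss is scored relative to vehicle.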

[15] = NCI Yeast Anticancer Drug Screen. Data for the sgs1 strain (AID 173);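 further: 0% = growth of vehicle-only control cultures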; conditions: S. cerevisiae sgs1 mutant, stronger effect = higher value
Method in brief: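 Vehicle-treated cultures served as reference for growth inhibition of a yeast strain altered in DNA damage repair or cell cycle control after compound exposure.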

[16] = at 5.0 µM (retest, dose inferred, filed as 0.5)
[17] = at 50.0 µM (retest, dose inferred, filed as 5.0)

Measured: growth inhibition

O=[N+]([O-])c1cccc2nc3ccccc3c(NCCC[N+]3([O-])CCOCC3)c12
active: [1]; at 100.0 µM 97% | [2]; at 3.7 µM 87% | [2]; at 11.0 µM 96% | [2]; at 33.0 µM 98% | [2]; at 100.0 µM 97% | [3]; [16] 73% | [3]; [17] 93% | [3]; at 50.0 µM 79.6% | [4]; at 100.0 µM 91% | [5]; [16] 86% | [5]; [17] 98% | [5]; at 50.0 µM 94.6% | [6]; [17] 75% | [6]; at 100.0 µM 84% | [7]; at 100.0 µM 92% | [8]; [16] 71% | [8]; [17] 98% | [8]; at 50.0 µM 94.5% | [9]; at 1.2 µM 95% | [9]; at 3.7 µM 95% | [9]; at 11.0 µM 96% | [9]; at 33.0 µM 97% | [9]; at 100.0 µM 95%
inactive: [2]; at 1.2 µM 38% | [4]; at 1.2 µM -15% | [4]; at 3.7 µM -13% | [4]; at 11.0 µM 10% | [4]; at 33.0 µM 55% | [6]; at 1.2 µM -9% | [6]; at 3.7 µM -13% | [6]; [16] -6% | [6]; at 11.0 µM -9% | [6]; at 33.0 µM 14% | [6]; at 50.0 µM 34.4% | [7]; at 1.2 µM 1% | [7]; at 3.7 µM 5% | [7]; at 11.0 µM 21% | [7]; at 33.0 µM 62%

CCOc1nc(OCC)nc(-c2cccn2-c2ccccc2)n1
inactive: [10]; at 1.2 µM -19% | [10]; at 3.7 µM -22% | [10]; at 11.0 µM -13% | [10]; at 33.0 µM -11% | [11]; at 1.2 µM 1% | [11]; at 3.7 µM 5% | [11]; at 11.0 µM 23% | [11]; at 33.0 µM 12% | [11]; at 100.0 µM 40% | [12]; at 1.2 µM 1% | [12]; at 3.7 µM 8% | [12]; at 11.0 µM 6% | [12]; at 33.0 µM 25% | [13]; at 1.2 µM 7% | [13]; at 3.7 µM 40% | [13]; at 11.0 µM 35% | [13]; at 33.0 µM 26% | [1]; at 1.2 µM -4% | [1]; at 3.7 µM 9% | [1]; at 11.0 µM -6% | [1]; at 33.0 µM 12% | [1]; at 50.0 µM 59.7% | [2]; at 1.2 µM -11% | [2]; at 3.7 µM -8% | [2]; at 11.0 µM -1% | [2]; at 33.0 µM 13% | [3]; [16] -13% | [4]; at 1.2 µM -2% | [4]; at 3.7 µM 0% | [4]; at 11.0 µM 11% | [4]; at 33.0 µM 6% | [5]; [16] 55% | [6]; at 1.2 µM 19% | [6]; at 3.7 µM 36% | [6]; [16] 14% | [6]; at 11.0 µM 32% | [6]; at 33.0 µM 43% | [14]; at 1.2 µM -3% | [14]; at 3.7 µM 8% | [14]; at 11.0 µM 1% | [14]; at 33.0 µM 38% | [7]; at 1.2 µM -25% | [7]; at 3.7 µM -6% | [7]; at 11.0 µM -12% | [7]; at 33.0 µM 2% | [15]; at 1.2 µM 16% | [15]; at 3.7 µM 15% | [15]; at 11.0 µM 14% | [15]; at 33.0 µM 43% | [9]; at 1.2 µM -4% | [9]; at 3.7 µM 15% | [9]; at 11.0 µM 19% | [9]; at 33.0 µM 19%
active: [10]; at 100.0 µM 94% | [12]; at 100.0 µM 96% | [13]; [16] 85% | [13]; [17] 100% | [13]; at 50.0 µM 70.3% | [13]; at 100.0 µM 92% | [1]; [16] 93% | [1]; [17] 100% | [1]; at 100.0 µM 93% | [2]; at 100.0 µM 90% | [3]; [17] 74% | [4]; at 100.0 µM 91% | [5]; [17] 83% | [6]; [17] 87% | [6]; at 100.0 µM 94% | [14]; at 100.0 µM 95% | [7]; at 100.0 µM 89% | [15]; at 100.0 µM 95% | [8]; [16] 86% | [8]; [17] 100% | [8]; at 50.0 µM 80.2% | [9]; at 100.0 µM 93%

Nc1ccc2ncc(Nc3ccc(Cl)c(Cl)c3)nc2c1
active: [10]; at 33.0 µM 95% | [10]; at 100.0 µM 96% | [12]; at 33.0 µM 96% | [12]; at 100.0 µM 97% | [13]; at 11.0 µM 70% | [13]; at 33.0 µM 96% | [13]; [17] 95% | [13]; at 50.0 µM 85% | [13]; at 100.0 µM 96% | [1]; at 33.0 µM 96% | [1]; [17] 98% | [1]; at 50.0 µM 86% | [1]; at 100.0 µM 97% | [2]; at 11.0 µM 73% | [2]; at 33.0 µM 97% | [2]; at 100.0 µM 96% | [3]; [17] 95% | [3]; at 50.0 µM 89% | [5]; [17] 95% | [5]; at 50.0 µM 73.7% | [6]; at 33.0 µM 96% | [6]; [17] 97% | [6]; at 50.0 µM 87.2% | [6]; at 100.0 µM 96% | [14]; at 33.0 µM 97% | [14]; at 100.0 µM 97% | [7]; at 11.0 µM 75% | [7]; at 33.0 µM 96% | [7]; at 100.0 µM 97% | [15]; at 11.0 µM 78% | [15]; at 33.0 µM 97% | [15]; at 100.0 µM 97% | [8]; [17] 98% | [8]; at 50.0 µM 80.5% | [9]; at 33.0 µM 97% | [9]; at 100.0 µM 98%
inactive: [10]; at 1.2 µM -19% | [10]; at 3.7 µM 1% | [10]; at 11.0 µM 49% | [11]; at 1.2 µM -11% | [11]; at 3.7 µM -6% | [11]; at 11.0 µM 11% | [11]; at 33.0 µM 37% | [11]; at 100.0 µM 59% | [12]; at 1.2 µM -32% | [12]; at 3.7 µM -27% | [12]; at 11.0 µM 69% | [13]; at 1.2 µM 3% | [13]; at 3.7 µM 10% | [13]; [16] 1% | [1]; at 1.2 µM -6% | [1]; at 3.7 µM -16% | [1]; [16] 28% | [1]; at 11.0 µM 53% | [2]; at 1.2 µM -20% | [2]; at 3.7 µM -9% | [3]; [16] 12% | [5]; [16] 42% | [6]; at 1.2 µM -13% | [6]; at 3.7 µM -3% | [6]; [16] 44% | [6]; at 11.0 µM 54% | [14]; at 1.2 µM -15% | [14]; at 3.7 µM 0% | [14]; at 11.0 µM 57% | [7]; at 1.2 µM -4% | [7]; at 3.7 µM 4% | [15]; at 1.2 µM 0% | [15]; at 3.7 µM 17% | [8]; [16] 44% | [9]; at 1.2 µM -13% | [9]; at 3.7 µM -9% | [9]; at 11.0 µM 11%
